The values below come from PubChem BioAssay AID372 (MTDP, 2006).

The campaign covered roughly 100,000 compounds. About 770 (0.77%) were called active. This is one part of a sample in which actives are shown more often than they occur. A number with no mark means an inactive call. No stated cut-off is given here; in the data, active means inhibition above about 50%; inactive means the rest.

The experiment concerns the target Gag-Pol polyprotein (Human immunodeficiency virus type 1 group M subtype B (isolate HXB2)) (UniProt P04585). The experiment in a line: RNase H inhibition, HIV 1 Gag Pol polyprotein, FRET biochemical assay, screening (AID 372). The note with it: HIV-1 RT RNase H, FRET RNA/DNA substrate fluorescence; at 10 µM; active compounds read high.
On to `CCOC(=O)c1cc(Br)c(Cl)cc1[N+](=O)[O-]`, for which the inhibition is 10%.

As to `CC1SC(c2cccc(Cl)c2)NC1=O` (centres undefined), the inhibition was 0%.

With `O=C(NCc1ccccn1)C(=O)Nc1ccc(Oc2ccccc2)cc1`, the inhibition was 54% (active).

For the compound `CCCOc1ccc(/C=C/C(=O)Nc2ccc(S(=O)(=O)Nc3ncccn3)cc2)cc1OC`, the inhibition is 61% (active).

For the compound `Cc1ccc(-n2c(/C=C/c3c(C)n(C)c4ccccc34)nc3ccccc3c2=O)cc1`, the inhibition is 0%.

In the case of `O=[N+]([O-])c1ccc(OCCCN2CCCCC2)cc1`, the inhibition is 0%.

Take `N/C(=N/OC(=O)c1cccc([N+](=O)[O-])c1)c1nonc1N`: the inhibition was 14%.

For the compound `CCc1c(C)sc(NC(=O)C2CCCCC2C(=O)O)c1C#N` (centres undefined), the inhibition is 75% (active).

`O=C(/C=C/c1ccc(-c2ccc(Cl)cc2Cl)o1)c1ccc(F)cc1`: the inhibition was 27%.

Turning to `Cc1ccc(-c2n[nH]c(=S)n2N=Cc2ccc(-c3ccccc3)cc2)cc1`, the inhibition is 56% (active).

On to `O=C(Cc1ccc(Cl)cc1)Nc1ccc2oc(-c3cccc(Br)c3)nc2c1`, for which the inhibition was 49%.

On to `Cc1ccccc1OCCNc1cc(N2CCOCC2)ccc1[N+](=O)[O-]`, for which the inhibition is 10%.

Regarding `COc1ccc(OC)c(N2C(=O)NC(=O)C(=Cc3cccs3)C2=O)c1`, the inhibition was 1%.

Consider `CCOc1ccc(C(=O)Nc2ccc(CC)cc2)cc1[N+](=O)[O-]`, for which the inhibition is 9%.

As to `COc1ccc(/C=C2\SC(=O)N(c3c(C)n(C)n(-c4ccccc4)c3=O)C2=O)cc1`, the inhibition is 0%.

For the compound `CC(=O)C1=C(O)C(=O)N(c2ccc(Br)cn2)C1c1ccc([N+](=O)[O-])cc1` (centres undefined), the inhibition is 0%.

Turning to `Cc1cc(OCC(=O)O)c2c(C)c(Cc3ccccc3)c(=O)oc2c1`, the inhibition was 4%.

Turning to `Cc1ccc(Sc2ccc(/C=C(\C#N)C(=O)NCc3ccccc3)o2)cc1`, the inhibition is 50% (active).

On to `Cc1ccc(NC(=O)/C=C/c2cccc(C(F)(F)F)c2)cc1`, for which the inhibition is 12%.

Take `CCOc1ccc(C(=O)Nc2ccc3oc(-c4ccc(CC)cc4)nc3c2)cc1[N+](=O)[O-]`: the inhibition was 16%.

As to `Cc1ccc(C(=O)Nc2ccc(F)cc2F)cc1[N+](=O)[O-]`, the inhibition was 18%.

With `O=C(N/N=C/c1ccc(O)c(O)c1)c1ccc(O)cc1`, the inhibition was 37%.

Regarding `COc1ccc(CSCC(=O)N/N=C/c2c(Cl)cccc2Cl)cc1`, the inhibition is 60% (active).

As for `O=C(NC(=S)Nc1ccc2oc(-c3cc(Cl)ccc3Cl)nc2c1)c1ccc(F)cc1`, the inhibition is 19%.

As to `COc1ccc(I)cc1S(=O)(=O)Oc1cccc2ccc(C)nc12`, the inhibition is 25%.

For `CC(=O)/C=C/c1ccc(-c2cc(Cl)ccc2Cl)o1`, the inhibition was 54% (active).

Take `COC(=O)CSc1nc(N)c(C#N)c(-c2ccc(OC)cc2)c1C#N`: the inhibition is 4%.

In the case of `CNC(=O)OCCc1ccc(-c2ccccc2)o1`, the inhibition was 4%.

Turning to `Cc1cccc(OCC(=O)Nc2ccc3oc(-c4cccc(I)c4)nc3c2)c1`, the inhibition is 22%.

`COc1ccccc1CC(=O)Nc1cccc(F)c1`: the inhibition is 0%.

Regarding `CCCCOc1ccc(C(=O)NC(=S)Nc2cccc(Cl)c2Cl)cc1`, the inhibition is 15%.

Regarding `COc1cc(OC)c(NC(=O)C(Cl)(Cl)Cl)cc1Cl`, the inhibition is 2%.

Consider `N#C/C(=C/Nc1ccccc1F)c1nc(-c2ccc3c(c2)OCO3)cs1`, for which the inhibition is 12%.

Regarding `Cc1cc(=O)oc2cc(OC(=O)CCCOc3ccc(Cl)cc3Cl)ccc12`, the inhibition is 18%.

As for `COc1ccc2c(c1)-c1c(ssc1=S)C(C)(C)N2C(=O)CN1C(=O)c2ccccc2C1=O`, the inhibition is 0%.

As for `Cc1cc(C)cc(NC(=O)Cc2ccccc2)c1`, the inhibition was 3%.

`CC(=O)c1ccc(NS(=O)(=O)c2cccc(S(=O)(=O)c3ccc(Cl)c(Cl)c3)c2)cc1`: the inhibition was 10%.

Consider `CCOC(=O)c1ccc2[nH]c(C)c(C/C=C(/C)Cl)c(=O)c2c1`, for which the inhibition is 0%.

Regarding `CCOc1nc(Nc2ccc(Cl)cc2)nc(N2CCCCC2)n1`, the inhibition is 9%.

Regarding `O=C(Nc1ccc(S(=O)(=O)N2CCCCCC2)cc1)c1cccc([N+](=O)[O-])c1`, the inhibition is 9%.

Turning to `CCOc1ccc(C(=O)Nc2ccc(Br)cn2)cc1Cl`, the inhibition was 4%.

`O=C(Nc1ccc(I)cc1Cl)c1ccccc1Cl`: the inhibition is 37%.

With `Clc1cccc(OCCN2CCOCC2)c1Cl`, the inhibition is 0%.

Consider `Cc1cc(C)nc(/N=C(/N)Nc2ccc(C(=O)O)cc2)n1`, for which the inhibition was 3%.

`CCOC(=O)c1sc(NC(=O)/C=C/c2cccc([N+](=O)[O-])c2)nc1C`: the inhibition was 6%.

For `O=C1C(=Cc2ccc(Oc3ccc(C(F)(F)F)cc3[N+](=O)[O-])c(Cl)c2)C(=O)c2ccccc21`, the inhibition was 16%.

As for `O=C(O)CCCCCN1C(=O)/C(=C/c2ccc(O)c(O)c2)SC1=S`, the inhibition was 53% (active).

Regarding `CCCOC(=O)C1=C(C)NC2=C(C(=O)CCC2)C1c1cccc(O)c1` (centres undefined), the inhibition is 2%.

As to `COc1cc([N+](=O)[O-])ccc1NC(=O)c1cc(Cl)ccc1Cl`, the inhibition was 22%.

`CC1=CC(C)(C)N(C(=O)c2ccccc2)c2ccccc21`: the inhibition was 10%.

With `Cc1ccc(C(C)C)c(OCC(=O)N2CCN(c3ccc([N+](=O)[O-])cc3Cl)CC2)c1`, the inhibition was 21%.

For the compound `O=C(NCCOc1cccc2ccccc12)Nc1cccc2ccccc12`, the inhibition was 51% (active).

As to `CCOc1ccc(C2=NNC(=O)CC2)cc1`, the inhibition is 10%.

As to `COc1cc(C(=S)N2CCCCC2)ccc1O`, the inhibition is 0%.

As to `Cc1ccc(NC(=O)C2CC(=O)N(c3ccc(Br)cc3)C2)cc1Cl` (centres undefined), the inhibition is 5%.

In the case of `COc1ccc([N+](=O)[O-])cc1N(CC(O)CN1CCCCC1)S(=O)(=O)c1ccc(C)cc1` (centres undefined), the inhibition is 12%.

Turning to `O=C(/C=C/c1ccc(-c2ccccc2Cl)o1)c1ccc(F)cc1`, the inhibition is 47%.

As to `COc1ccc(/C=C/C(=O)N2c3ccc(C)cc3-c3c(ssc3=S)C2(C)C)cc1`, the inhibition was 20%.

For the compound `O=C1/C(=C\c2ccc(O)c(O)c2)SC(=S)N1Cc1ccccc1`, the inhibition is 73% (active).

For `Cc1ccc2oc(-c3ccc(Cl)c(NC(=S)NC(=O)c4ccc(Cl)cc4)c3)nc2c1`, the inhibition was 48%.

With `COC(=O)c1ccccc1NC(=O)c1cc(=O)[nH]c2ccccc12`, the inhibition was 1%.

With `O=C1NC(=S)N/C1=C\c1ccc(-c2cc([N+](=O)[O-])ccc2Br)o1`, the inhibition was 50% (active).

Turning to `O=C(/C=C/c1ccccc1)NC(=S)Nc1ccc(NC(=O)c2cccs2)cc1`, the inhibition is 62% (active).

`COC(=O)C1=C(C(=O)OC)SC(=C2C(=S)C(C)(C)Nc3ccc(C)cc32)S1`: the inhibition was 28%.
